{
  "source": "PubChem BioAssay (NCATS)",
  "note": "Several values for one entry are separate records, joined by “and”; a condition that tells them apart may be missing. Equal values may be shown once. Records with an inconclusive call do not appear. The source holds several records for some structures; these can differ, active in one and inactive in another. Activity calls are given as the source filed them. The call rests on the fitted dose curve; in most records, active means well fitted cell-killing curve with a large enough effect; inconclusive means small, poorly fitted or top-dose-only effect, or effect the other way; inactive means no such curve, though single readings can be large or run the other way. Potency means the concentration at half of the fitted maximal effect.",
  "data": [
    {"test": "Viability qHTS for spleen associated tyrosine kinase inhibitor (SYKi) naive MV4-11 cells (AID 1963823); further: nearly all actives have a fitted effect of over 40% in size", "conditions": "MV4-11 AML viability, CellTiter-Glo luminescence, 72 h; series mostly up to 45 µM", "summary_of_the_method": "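In this viability screen, compounds acted on SYK inhibitor naive MV4-11 cells for three days (72 hr, 37 C). Remaining viable cells were measured by CellTiter-Glo luminescence following a 10 min room-temperature development.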", "values": [
      {"smiles": "CC(C)c1c(C(=O)Nc2ccccc2)c(-c2ccccc2)c(-c2ccc(F)cc2)n1CC[C@@H](O)C[C@@H](O)CC(=O)O", "Potency": "2.99 µM (active) and 1.93 µM (active) and 1.82 µM (active)"},
      {"smiles": "Nc1cc(=O)[nH]c(N)n1", "Potency": "inactive"},
      {"smiles": "CCCCNc1ncc2c(-c3ccc(F)cc3)nn(CC3CCC(N)CC3)c2n1", "note": "(stereo not given)", "Potency": "0.008 µM (active)"},
      {"smiles": "CC(C)c1cc(CNc2nc(Nc3cc(C4CC4)[nH]n3)cc(N3CCN(C)CC3)n2)on1", "Potency": "0.0259 µM (active)"},
      {"smiles": "COc1cc(-c2ccc(=O)[nH]n2)ccc1OC(F)F", "Potency": "inactive"},
      {"smiles": "OCCN1CCN(CC/C=C2/c3ccccc3Sc3ccc(C(F)(F)F)cc32)CC1", "Potency": "21.1 µM (active)"},
      {"smiles": "CN[C@@H]1[C@@H](O)[C@@H](O[C@@H]2[C@H](O)[C@H](O[C@H]3OC(CN)=CC[C@H]3N)[C@@H](N)C[C@H]2N)OCC1(C)O", "note": "(stereo not given in full)", "Potency": "inactive"},
      {"smiles": "N=C1CCCN1Cc1[nH]c(=O)[nH]c(=O)c1Cl", "Potency": "inactive"},
      {"smiles": "CN(C)CCOc1ccc(/C(=C(/CCCl)c2ccccc2)c2ccccc2)cc1", "Potency": "14.8 µM (active)"},
      {"smiles": "CC(=O)OCC[N+](C)(C)C", "Potency": "inactive"},
      {"smiles": "CC(C)(O)CC[C@@H](O)[C@](C)(O)[C@H]1CC[C@@]2(O)C3=CC(=O)[C@@H]4C[C@@H](O)[C@@H](O)C[C@]4(C)[C@H]3CC[C@]12C", "Potency": "inactive"},
      {"smiles": "Nc1c2c(nc3c1CCC3)CCCC2", "Potency": "inactive"},
      {"smiles": "NCC1CCC(C(=O)O)CC1", "note": "(stereo not given)", "Potency": "inactive"},
      {"smiles": "C[C@]12CC[C@@H]3c4ccc(O)cc4CC[C@H]3[C@@H]1CC[C@@H]2O", "Potency": "16.6 µM (active)"},
      {"smiles": "COC(=O)[C@H]1[C@@H](O)[C@@]2(O)c3c(OC)cc(O[C@@H]4O[C@@H]([C@@H](O)CO)CO[C@H]4OC)cc3O[C@@]2(c2ccc(OC)cc2)[C@@H]1c1ccccc1", "Potency": "2.35 µM (active)"},
      {"smiles": "CCC(=O)N1CCOc2c(cc(-c3cc(OC)cc(OC)c3)cc2C(=O)N[C@H]2CCCN(C)C2)C1", "Potency": "16.6 µM (active)"},
      {"smiles": "O=C(Nc1ccc(Oc2ccc(Cl)cc2)c(Cl)c1)c1cc(I)cc(I)c1O", "Potency": "inactive"},
      {"smiles": "CN(C)CCCN1c2ccccc2CCc2ccc(Cl)cc21", "Potency": "16.6 µM (active)"},
      {"smiles": "Cc1nnc(C[C@@H]2C=C(c3ccc(Cl)cc3)c3ccccc3-n3c(C)nnc32)o1", "Potency": "0.235 µM (active)"},
      {"smiles": "CCCNC(C)C(=O)Nc1c(C)csc1C(=O)OC", "note": "(stereo not given)", "Potency": "inactive"},
      {"smiles": "C[C@@H](Nc1ncnc2[nH]c(-c3ccc(O)cc3)cc12)c1ccccc1", "Potency": "4.11 µM (active) and 7.42 µM (active)"},
      {"smiles": "C=CC(=O)Nc1cc(Nc2nccc(-c3cn(C)c4ccccc34)n2)c(OC)cc1N(C)CCN(C)C", "Potency": "1.46 µM (active)"},
      {"smiles": "O=C(O)C(Cc1cc(I)c(O)c(I)c1)c1ccccc1", "note": "(stereo not given)", "Potency": "inactive"},
      {"smiles": "C=CC(=O)N1CC(N2CCN(C(=O)CNc3cc(C4(C)CC4)c(Cl)cc3O)CC2)C1", "Potency": "18.6 µM (active)"},
      {"smiles": "C[N+](C)(CCOc1ccccc1)Cc1cccs1", "Potency": "inactive"},
      {"smiles": "Cc1cc(F)c(C(=O)Nc2cccc(-c3nncn3C(C)C)n2)cc1-n1cnc(C2CC2)c1", "Potency": "5.25 µM (active)"},
      {"smiles": "c1ccc(-c2cc(CCC3CCNCC3)c3ccccc3n2)cc1", "Potency": "7.42 µM (active)"},
      {"smiles": "C[C@H]1O[C@H](O[C@H]2[C@H](O)[C@@H](O)[C@@H](O[C@H]3[C@H](O)[C@@H](O)C(O)O[C@@H]3CO)O[C@@H]2CO)[C@H](O)[C@@H](O)[C@@H]1N[C@H]1C=C(CO)[C@@H](O)[C@H](O)[C@H]1O", "note": "(stereo not given in full)", "Potency": "inactive"},
      {"smiles": "CCOC(=O)c1cnc2c(cnn2CC)c1NN=C(C)C", "Potency": "inactive"},
      {"smiles": "CN1CCC[C@@H]1c1cccnc1", "Potency": "inactive"},
      {"smiles": "CC(C)(C)C(O)/C=C/c1ccc2c(c1)OCO2", "note": "(stereo not given)", "Potency": "inactive"},
      {"smiles": "C/C=C/C/C=C/CCC(=O)[C@H]1O[C@H]1C(N)=O", "Potency": "8.33 µM (active)"},
      {"smiles": "O=C1CC2(CCCC2)CC(=O)N1CCNCC1COc2ccccc2O1", "note": "(stereo not given)", "Potency": "inactive"},
      {"smiles": "Cc1ccc(Nc2nnc(Cc3ccncc3)c3ccccc23)cc1Br", "Potency": "14.8 µM (active)"},
      {"smiles": "C[C@@H](Oc1cc(C(=O)Nc2ccc(C(=O)N3CCN(C)CC3)cc2)nnc1N)c1c(Cl)ccc(F)c1Cl", "Potency": "1.66 µM (active)"},
      {"smiles": "CC(O)C(=O)O", "note": "(stereo not given)", "Potency": "inactive"},
      {"smiles": "CCCCC1(COC(=O)CCC(=O)O)C(=O)N(c2ccccc2)N(c2ccccc2)C1=O", "Potency": "inactive"},
      {"smiles": "CCCCCCCCCCCCCCCC[N+](C)(C)CC", "Potency": "0.299 µM (active)"},
      {"smiles": "C#C[C@]1(O)CC[C@H]2[C@@H]3CCc4cc(O)ccc4[C@H]3CC[C@@]21C", "Potency": "inactive and 14.8 µM (active)"},
      {"smiles": "CN(C)C[C@@H]1CCn2cc(c3ccccc32)C2=C(C(=O)NC2=O)c2cn(c3ccccc23)CCO1", "Potency": "0.186 µM (active)"}
    ]}
  ]
}
